According to ChEMBL document CHEMBL4513149, “CO-ADD screening of MMV (CH) - MMV compounds” (2021):
Results with a measured potency or affinity are listed apart.

Key:
Staphylococcus aureus = conditions: Concentration 20 uM; ASSAY_TEST Inhibition of Bacterial Growth; detection method Absorption (OD600); MEDIA CAMHB; plate type 384well; NBS; CORNING #3640; time 18 hr
Escherichia coli = conditions: Concentration 20 uM; ASSAY_TEST Inhibition of Bacterial Growth; detection method Absorption (OD600); MEDIA CAMHB; plate type 384well; NBS; CORNING #3640; time 18 hr

OC[C@H]1O[C@@H](n2c3ccc(Cl)cc3c3c(-c4cc5ccccc5o4)ncnc32)C(O)[C@H]1O (stereo partly specified)
Inhibition (Staphylococcus aureus): 9.2% | Inhibition (Escherichia coli): 8.79%

COc1ccc(OC(C)C(=O)Nc2ccc(Cl)cc2C)cc1 (stereo unspecified)
Inhibition (Staphylococcus aureus): 11.95% | Inhibition (Escherichia coli): 5.14%

Nc1ccc(C(=O)Nc2ccc(-c3nc4ccccc4o3)cc2)cc1
Inhibition (Staphylococcus aureus): 11.63% | Inhibition (Escherichia coli): 11.29%

COc1ccc(C2(C(=O)Nc3ccc(Br)cc3)CCCC2)cc1
Inhibition (Staphylococcus aureus): 18.94% | Inhibition (Escherichia coli): 6.87%

Cc1nnc(NC(=O)c2cn(-c3ccccc3)nc2-c2ccccc2C)o1
Inhibition (Staphylococcus aureus): 8.57% | Inhibition (Escherichia coli): 8.61%

CC1=Nc2ccc(Cl)cc2C(O)(c2ccc(C)cc2)N1CCN1CCCCC1 (stereo unspecified)
Inhibition (Staphylococcus aureus): 19.52% | Inhibition (Escherichia coli): 11.5%

COc1ccc(CCN2CCC(NCc3cccc(N(C)C)c3)CC2)cc1
Inhibition (Staphylococcus aureus): 16.93% | Inhibition (Escherichia coli): 1.75%

CC(C)NCC(=O)Nc1cccc(C(=O)Nc2cccc(C(F)(F)F)c2)c1
Inhibition (Staphylococcus aureus): 3.81% | Inhibition (Escherichia coli): -2.15%

Cc1ccccc1C(=O)N1N=C(Nc2ccccc2)SC1(C)C
Inhibition (Staphylococcus aureus): 8.67% | Inhibition (Escherichia coli): 8.51%

Cc1cc(Nc2ccncc2)n2nc(C)c(-c3ccccc3Cl)c2n1
Inhibition (Staphylococcus aureus): 12.68% | Inhibition (Escherichia coli): 7.54%

CNC(=O)C1Cc2c([nH]c3cc(Cl)ccc23)C2(CCN(CCc3ccccc3)CC2)N1 (stereo unspecified)
Inhibition (Staphylococcus aureus): 24.47% | Inhibition (Escherichia coli): 9.53%

Cl.c1ccc(Oc2ccc(-c3cc(N4CCNCC4)[nH]n3)cc2)cc1
Inhibition (Staphylococcus aureus): 14.57% | Inhibition (Escherichia coli): 9.1%

CC(C)(C)OC(=O)N1CCN(c2nccc(-c3ccc(-c4ccc(Cl)cc4)s3)n2)CC1
Inhibition (Staphylococcus aureus): 15.85% | Inhibition (Escherichia coli): 9.45%

Cc1cnc(N2CCN[C@@H](Cc3ccccc3)C2)nc1Oc1ccc(-n2ccnc2)cc1.Cl
Inhibition (Staphylococcus aureus): 11.48% | Inhibition (Escherichia coli): -1.63%

CC(C)C(NC(=O)Cc1cccc2ccccc12)C(=O)Nc1cccc(C#N)c1 (stereo unspecified)
Inhibition (Staphylococcus aureus): 17.14% | Inhibition (Escherichia coli): 6.32%

CC(C)(C)CN1C(=O)C(c2ccccc2)(c2ccccc2)N=C1N
Inhibition (Staphylococcus aureus): 17.09% | Inhibition (Escherichia coli): 4.18%

COc1ccc(-c2cnc3cnc(-c4cccc(OC(C)C)c4)cn23)cc1
Inhibition (Staphylococcus aureus): 6.79% | Inhibition (Escherichia coli): 4.77%

CC(C(=O)Nc1ccc2oc(-c3ccncc3)nc2c1)c1ccccc1 (stereo unspecified)
Inhibition (Staphylococcus aureus): 33.61% | Inhibition (Escherichia coli): 6.76%

COC(=O)c1cccc2oc(-c3cccc(OC)c3NC(=O)c3cc(-c4ccccc4)on3)nc12
Inhibition (Staphylococcus aureus): 11.44% | Inhibition (Escherichia coli): 4.98%

CC(=O)N(CCN(C(=O)c1ccc(F)cc1)c1ccccc1)c1ccccc1
Inhibition (Staphylococcus aureus): 12.64% | Inhibition (Escherichia coli): 5.32%

CCCCc1ccc(C(=O)Nc2nccc3ccccc23)nc1
Inhibition (Staphylococcus aureus): 5.7% | Inhibition (Escherichia coli): -0.87%

COc1cccc2c(C)nc(N=C(N)N)nc12.O=C(O)C(F)(F)F.O=C(O)C(F)(F)F
Inhibition (Staphylococcus aureus): 15.44% | Inhibition (Escherichia coli): 7.95%

Nc1nccc2ccc(Oc3ccncc3)cc12
Inhibition (Staphylococcus aureus): 12.81% | Inhibition (Escherichia coli): 7.44%

CN1CCC(NCc2cccc(-c3ccc(S(=O)(=O)NCc4ccccc4)cc3)c2)CC1
Inhibition (Staphylococcus aureus): 14.84% | Inhibition (Escherichia coli): 4.63%

Cl.NCCCC(N)(C(=O)O)C(F)F.O (stereo unspecified) [EFLORNITHINE HYDROCHLORIDE]
Inhibition (Staphylococcus aureus): 10.2% | Inhibition (Escherichia coli): -2.06%

CC(Oc1cccc(Cl)c1)C(=O)Nc1ccc2oc(-c3ccncc3)nc2c1 (stereo unspecified)
Inhibition (Staphylococcus aureus): 60.53% | Inhibition (Escherichia coli): 7.3%

CC(C)C(C(=O)Nc1ccc(S(=O)(=O)N(C)C)cc1)c1ccc(Cl)cc1 (stereo unspecified)
Inhibition (Staphylococcus aureus): 3.5% | Inhibition (Escherichia coli): 11.91%

CN(C)CCNC(=O)N1CCCN(c2ncnc3cc(-c4ccccc4)sc23)CC1
Inhibition (Staphylococcus aureus): 13.78% | Inhibition (Escherichia coli): 3.44%

CN1CCN(S(=O)(=O)c2ccc(-c3ccc4c(Nc5ncc(Cl)cn5)ccnc4c3)cc2)CC1
Inhibition (Staphylococcus aureus): 23.03% | Inhibition (Escherichia coli): 2.97%

N#Cc1nc(-c2ccccc2)oc1S(=O)(=O)c1ccc(Cl)cc1
Inhibition (Staphylococcus aureus): 8.62% | Inhibition (Escherichia coli): 6.48%

COc1ccc(Cn2cnc3c(-c4ccco4)nc(Cl)nc32)cc1
Inhibition (Staphylococcus aureus): 20.69% | Inhibition (Escherichia coli): 10.18%

Clc1ccc(CN2CCN(C3=NCCN3)CC2)cc1Cl
Inhibition (Staphylococcus aureus): 14.27% | Inhibition (Escherichia coli): 4.2%

CCOC(=O)c1cc(-c2csc(Nc3c(C)cc(C)cc3C)n2)on1
Inhibition (Staphylococcus aureus): 5.55% | Inhibition (Escherichia coli): 5.47%
